Where “and” joins values, the source holds several entries; their conditions need not be identical. Identical values can stand only once. A structure can be active in one record and inactive in another. Calls of active or inactive are those of the source. Rule for the calls: active = hit-call score of the fitted dose curve at least 0.9, where 1 is the maximum; inactive = score below 0.9.
Assays:
[1] = BSK_hDFCGF_SRB: Viability Assessment in the BioMAP Diversity Plus: hDFCGF Assay (AID 2283061); conditions: primary human foreskin fibroblasts;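 note: cells exposed to compound for 24 h before the read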
In short: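 Readout is SRB absorbance at 560 nm, reflecting total protein in parallel cultures of human foreskin fibroblasts harvested 24 h after chemical dosing. Activity was fitted bidirectionally relative to DMSO.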

[2] = read-out: Monokine induced gamma interferon (MIG), CXCL9 (gene 4283); assay: BSK_hDFCGF_MIG: BioMAP Diversity Plus: hDFCGF Assay for Monokine induced gamma interferon (MIG) Biomarker Activity (AID 2283063); conditions: primary human foreskin fibroblasts; actives raise or lower the signal
In short: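 Chemicals were added to primary human foreskin fibroblast cultures, which were sampled 24 h later. MIG levels were then quantified by ELISA and responses fitted in both directions relative to DMSO.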

[3] = read-out: Matrix Metallopeptidase 1 (MMP1), MMP1 (gene 4312); assay: BSK_hDFCGF_MMP1: BioMAP Diversity Plus: hDFCGF Assay for Matrix Metallopeptidase 1 (MMP1) Biomarker Activity (AID 2283064); conditions: primary human foreskin fibroblasts; actives raise or lower the signal
In short: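 Primary human foreskin fibroblasts in the hDFCGF system were dosed with test chemical, and MMP1 was measured by ELISA 24 h later. Values come from bidirectional curve fitting against the DMSO baseline.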

[4] = read-out: Vascular cell adhesion molecule 1 (VCAM1), VCAM1 (gene 7412); assay: BSK_hDFCGF_VCAM1: BioMAP Diversity Plus: hDFCGF Assay for Vascular cell adhesion molecule 1 (VCAM1) Biomarker Activity (AID 2283065); conditions: primary human foreskin fibroblasts; actives raise or lower the signal;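 for AC50: VCAM-1 protein level quantified by ELISA after 24 h chemical exposure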
In short: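 Human foreskin fibroblast primary cells, chemical exposure 24 h; VCAM-1 by ELISA; bidirectional fit, DMSO = negative control/baseline.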

[5] = read-out: Plasminogen activator inhibitor-1 (PAI1), SERPINE1 (gene 5054); assay: BSK_hDFCGF_PAI1: BioMAP Diversity Plus: hDFCGF Assay for Plasminogen activator inhibitor-1 (PAI1) Biomarker Activity (AID 2283066); conditions: primary human foreskin fibroblasts; actives raise or lower the signal
In short: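 Human foreskin fibroblasts in the hDFCGF system were dosed with compound for 24 h; PAI-1 was quantified by ELISA. Bidirectional curve fitting used DMSO as negative control and baseline.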

[6] = read-out: Intercellular Adhesion Molecule 1 (ICAM1), ICAM1 (gene 3383); assay: BSK_KF3CT_ICAM1: BioMAP Diversity Plus: KF3CT Assay for Intercellular Adhesion Molecule 1 (ICAM1) Biomarker Activity (AID 2283067); conditions: primary human keratinocytes with fibroblasts; actives raise or lower the signal
In short: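 ICAM-1 levels are measured by ELISA 24 h after dosing a primary human co-culture of keratinocytes and foreskin fibroblasts. Activity in either direction is fitted relative to DMSO vehicle.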

[7] = read-out: Interferon-gamma inducible Protein 10 (IP10), CXCL10 (gene 3627); assay: BSK_KF3CT_IP10: BioMAP Diversity Plus: KF3CT Assay for Interferon-gamma inducible Protein 10 (IP10) Biomarker Activity (AID 2283068); conditions: primary human keratinocytes with fibroblasts; actives raise or lower the signal
In short: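 In a primary skin co-culture of keratinocytes and fibroblasts, IP-10 is quantified by ELISA at 24 h after dosing. SRB staining of parallel wells monitors overt toxicity. Curves are fitted both directions against DMSO.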

[8] = BSK_KF3CT_SRB: Viability Assessment in the BioMAP Diversity Plus: KF3CT Assay (AID 2283069); conditions: primary human keratinocytes with fibroblasts;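 note: total protein by sulforhodamine B staining as a cytotoxicity measure; read 24 h after compound addition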
In short: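 Human primary keratinocyte plus foreskin fibroblast co-culture exposed to chemicals for 24 h. Total protein measured by 0.1% sulforhodamine B staining after 10% TCA fixation, read at 560 nm; bidirectional fitting versus DMSO baseline.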

[9] = read-out: Interleukin-1 alpha (IL1a), IL1A (gene 3552); assay: BSK_KF3CT_IL1a: BioMAP Diversity Plus: KF3CT Assay for Interleukin-1 alpha (IL1a) Biomarker Activity (AID 2283070); conditions: primary human keratinocytes with fibroblasts; actives raise or lower the signal
In short: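 Human keratinocyte plus foreskin fibroblast primary co-culture, sampled 24 h after chemical dosing. IL-1a measured by ELISA; responses fitted bidirectionally against DMSO baseline (negative control), so gain or loss of signal both count.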

[10] = read-out: TIMP metallopeptidase inhibitor 2 (TIMP2), TIMP2 (gene 7077); assay: BSK_KF3CT_TIMP2: BioMAP Diversity Plus: KF3CT Assay for TIMP metallopeptidase inhibitor 2 (TIMP2) Biomarker Activity (AID 2283071); conditions: primary human keratinocytes with fibroblasts; actives raise or lower the signal
In short: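 Human primary keratinocyte/foreskin fibroblast co-culture dosed with chemical and sampled at 24 h. TIMP-2 levels quantified by ELISA; bidirectional fitting against DMSO negative control as baseline.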

[11] = read-out: Transforming growth factor beta 1 (TGFb1), TGFB1 (gene 7040); assay: BSK_KF3CT_TGFb1: BioMAP Diversity Plus: KF3CT Assay for Transforming growth factor beta 1 (TGFb1) Biomarker Activity (AID 2283072); conditions: primary human keratinocytes with fibroblasts; actives raise or lower the signal
In short: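 Human keratinocyte plus foreskin fibroblast primary co-culture, dosed with chemical for 24 h. TGF-b1 quantified by ELISA. Activity fitted bidirectionally against DMSO negative control as baseline.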

[12] = read-out: C-C motif chemokine 2 (Homo sapiens) (UniProt P13500); assay: BSK_KF3CT_MCP1: BioMAP Diversity Plus: KF3CT Assay for Monocyte Chemoattractant Protein 1 (MCP1/CCL2) Biomarker Activity (AID 2283073); conditions: primary human keratinocytes with fibroblasts; actives raise or lower the signal
In short: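 ELISA readout of MCP-1 after 24 h chemical dosing of a human skin primary co-culture of keratinocytes and foreskin fibroblasts. Activity was fitted in both directions against DMSO.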

[13] = read-out: Matrix Metallopeptidase 9 (MMP9), MMP9 (gene 4318); assay: BSK_KF3CT_MMP9: BioMAP Diversity Plus: KF3CT Assay for Matrix Metallopeptidase 9 (MMP9) Biomarker Activity (AID 2283074); conditions: primary human keratinocytes with fibroblasts; actives raise or lower the signal;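 for AC50: MMP9 protein level quantified by ELISA in the co-culture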
In short: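 Keratinocyte plus foreskin fibroblast human primary skin co-culture was dosed with chemical and MMP-9 was quantified by ELISA 24 h later. Bidirectional curve fitting used DMSO as negative control and activity baseline.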

[14] = read-out: urokinase plasminogen activator (uPA), PLAU (gene 5328); assay: BSK_KF3CT_uPA: BioMAP Diversity Plus: KF3CT Assay for urokinase plasminogen activator (uPA) Biomarker Activity (AID 2283075); conditions: primary human keratinocytes with fibroblasts; actives raise or lower the signal
In short: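 Human keratinocyte plus foreskin fibroblast primary co-culture exposed to chemical for 24 h. uPA levels were quantified by ELISA, and activity was fitted bidirectionally against a DMSO negative-control baseline.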

[15] = read-out: E-selectin (Homo sapiens) (UniProt P16581); assay: BSK_LPS_Eselectin: BioMAP Diversity Plus: LPS Assay for Eselectin Biomarker Activity (AID 2283077); conditions: primary human HUVEC with PBMC; actives raise or lower the signal
In short: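 Primary human vascular co-culture (endothelium plus PBMC) was dosed with chemical, then E-selectin quantified by ELISA at 24 h. Endpoint values derive from bidirectional curve fitting relative to DMSO.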

[16] = read-out: Interleukin-8 (IL8), CXCL8 (gene 3576); assay: BSK_LPS_IL8: BioMAP Diversity Plus: LPS Assay for Interleukin-8 (IL8) Biomarker Activity (AID 2283078); conditions: primary human HUVEC with PBMC; actives raise or lower the signal
In short: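 Readout is IL-8 by ELISA, taken 24 h after compounds were added to LPS-stimulated endothelial/PBMC co-cultures. Both increases and decreases relative to DMSO control were scored through bidirectional fitting.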

[17] = BSK_LPS_SRB: Viability Assessment in the BioMAP Diversity Plus: LPS Assay (AID 2283079); conditions: primary human HUVEC with PBMC;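 note: total protein by sulforhodamine B absorbance as a cytotoxicity measure; measured one day after compound addition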
In short: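 Readout is SRB absorbance at 560 nm (0.1% stain, TCA-fixed parallel cultures) as a total-protein cytotoxicity measure. Cells: primary human umbilical vein endothelium plus peripheral blood mononuclear cells, 24 h after chemical exposure; DMSO served as baseline.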

CD40, CD40 (gene 958) = assay: BSK_LPS_CD40: BioMAP Diversity Plus: LPS Assay for CD40 Biomarker Activity (AID 2283076); conditions: primary human HUVEC with PBMC; actives raise or lower the signal
In short: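 Cells were dosed, incubated 24 h, then assayed for CD40 by ELISA. Gain or loss of signal was analysed relative to DMSO controls. The culture paired human umbilical vein endothelium with peripheral blood mononuclear cells.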

[18] = read-out: Interleukin-1 alpha (IL1a), IL1A (gene 3552); assay: BSK_LPS_IL1a: BioMAP Diversity Plus: LPS Assay for Interleukin-1 alpha (IL1a) Biomarker Activity (AID 2283080); conditions: primary human HUVEC with PBMC; actives raise or lower the signal
In short: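 ELISA read-out of IL-1 alpha from a human primary vascular co-culture (endothelium plus PBMC) under LPS, sampled 24 hours post-dosing. Activity was fitted in both directions relative to DMSO controls.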

Measured: AC50

E-selectin (Homo sapiens), sequence (P16581 whole entry, looked up): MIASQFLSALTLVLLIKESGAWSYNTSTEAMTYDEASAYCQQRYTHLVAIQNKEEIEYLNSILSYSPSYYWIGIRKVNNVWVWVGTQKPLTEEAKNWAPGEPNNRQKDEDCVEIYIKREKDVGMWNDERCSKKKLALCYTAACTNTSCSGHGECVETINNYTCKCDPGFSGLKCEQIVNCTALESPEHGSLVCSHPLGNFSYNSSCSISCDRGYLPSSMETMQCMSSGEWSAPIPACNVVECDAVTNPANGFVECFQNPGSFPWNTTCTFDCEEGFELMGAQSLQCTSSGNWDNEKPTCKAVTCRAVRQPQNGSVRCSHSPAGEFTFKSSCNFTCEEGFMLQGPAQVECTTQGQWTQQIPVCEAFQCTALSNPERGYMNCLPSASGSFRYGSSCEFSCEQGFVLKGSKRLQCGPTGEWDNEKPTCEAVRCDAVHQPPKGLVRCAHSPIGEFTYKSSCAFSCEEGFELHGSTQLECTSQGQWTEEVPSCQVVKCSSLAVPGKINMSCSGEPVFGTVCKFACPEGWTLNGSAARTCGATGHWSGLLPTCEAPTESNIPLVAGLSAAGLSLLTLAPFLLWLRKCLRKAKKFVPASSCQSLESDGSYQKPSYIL

O=C=NCc1cccc(CN=C=O)c1
not listed: CD40, CD40 (gene 958) | [18]
inactive: all other assays above

CO[Si](C)(CCC(F)(F)C(F)(F)C(F)(F)C(F)(F)C(F)(F)C(F)(F)F)OC
not listed: [11] | [18]
inactive: all other assays above

O=C(F)C1(F)C(F)(F)C(F)(F)C(F)(F)C(F)(F)C1(F)F
not listed: [11] | [18]
inactive: all other assays above

OCC(F)(F)C(F)(F)C(F)(F)C(F)(F)C(F)(F)C(F)(F)C(F)(F)C(F)(F)CO
active: [1] 38.3 µM and 54.8 µM | [2] 44 µM and 45.1 µM | [3] 55.2 µM and 48.8 µM | [4] 42.5 µM and 21.8 µM | [5] 54.9 µM and 56.4 µM | [6] 42.4 µM and 42.7 µM | [7] 35.2 µM | [8] 50.9 µM and 44.1 µM | [9] 50.4 µM | [10] 55.2 µM and 48.6 µM | [12] 50.8 µM and 42.3 µM | [13] 50.3 µM and 49.4 µM | [15] 0.559 µM
inactive: [7] | [9] | [14] | CD40, CD40 (gene 958) | [15] | [16] | [17]

O=C(c1ccccc1)c1ccc(O)cc1O
active: [13] 26 µM
not listed: [18]
inactive: all other assays above

C=C(C)C(=O)OCC(F)(F)C(F)(F)C(F)(F)C(F)F
not listed: [11] | CD40, CD40 (gene 958)
inactive: all other assays above

O=C(O)C(F)(F)C(F)(F)C(F)(F)OC(F)(F)F
not listed: [11]
inactive: all other assays above

O=S(=O)(O)CCC(F)(F)C(F)(F)C(F)(F)C(F)(F)C(F)(F)C(F)(F)C(F)(F)C(F)(F)F
inactive: [2] | [3] | [4] | [5] | [6] | [7] | [8] | [9] | [10] | [12] | [13] | [14] | CD40, CD40 (gene 958) | [15] | [16] | [17]
active: [1] 54.3 µM and 24.7 µM | [3] 30 µM | [9] 7.84 µM
